# In ChEMBL document CHEMBL3988442, “University of Dundee, Small-Polar-MMV Screening Library” (2021):
# Values joined by “and” are separate entries in the source; they are usually repeats but may differ in a detail not shown here. Equal entries are not always repeated. The campaign covered roughly 34,000 compounds. About 290 (0.85%) showed an effect of 50% or more. The sample as a whole holds a higher share of strong results than the screen did.
# Tested on: Plasmodium falciparum
# Test: Plasmodium falciparum sporozoite viability assay
# Assay type: functional, organism-based
# Parameters: scale not given: in the data most compounds retested in dose-response had high values
Structure (SMILES),Percent Effect [%],Percent Effect (10 mM as filed; unlikely as a test dose)
CN1CCC(c2cnc(NCc3nccn3C)cn2)CC1,–,45.14% and 64.85% and 67.7%
CC(C)(C)c1cn2nc(N3CCOC(Cn4cncn4)C3)sc2n1 (configuration not stated),8.052,–
Cc1nc[nH]c1CN1CCCN(c2nc3ccccc3s2)CC1,–,2.478% and -18.14%
Cn1cc(-c2cnc(N3CCOCC3)nc2)cc1C(=O)N1CCOCC1,–,-17.52% and -24.5% and -14.42%
CN1CCC(c2cccc(NCc3nccn3C)n2)CC1,–,4.151% and -3.748% and -15.94%
CN(C)C(=O)NC1COC2(CCN(Cc3ccccc3)CC2)C1.O=C(O)C(F)(F)F (configuration not stated),–,-6.642% and -9.604% and -2.422%
c1cc(C2CCN(c3cnccn3)CC2)ccn1,11.86,–
O[C@H]1CN(CCCOc2ccccc2F)CC[C@@]12CCCO2,14,–
Cc1[nH]ccc1C(=O)Nc1cccc(CN2CCC(O)CC2)c1,11.84,–
CN(C)C(=O)NCC1CC2(CO1)CN(c1nncs1)C2 (configuration not stated),9.107,–
Cc1nc(C)n(CC2CCCN(CCOc3ccccc3C#N)C2)n1 (configuration not stated),12.74,–
CCc1ccc(C(=O)O)cc1S(=O)(=O)Nc1ccc(F)c(C#N)c1,9.76,–
O=C(Cc1ccc2c(c1)OCCO2)N1CCCC(n2cccn2)C1 (configuration not stated),–,49.54% and 51.7% and 51.33%
CN1CCC(c2n[nH]cc2-c2ccnc(N)c2)C1 (configuration not stated),2.531,–
CN(C)CCNC(=O)c1cc(-c2cnc(N(C)C)nc2)cn1CC1CC1,2.417,–
CC(C)c1ncc2c(n1)CN(Cc1nc(-c3ccoc3)no1)CC2,–,11.99% and 7.268% and 10.61%
O=C(NCC1CCCO1)c1nc2c(s1)CCCN2C(=O)C1CC1 (configuration not stated),-5.565,–
COCCCN1Cc2cccc(NC(=O)c3cc(F)cc(F)c3)c2C1,–,-15.93% and -21.99% and -27.51%
CC(C)N(C)[C@@H]1CCN(S(C)(=O)=O)[C@H]1Cc1ccccc1,3.466,–

Structure (SMILES),Percent Effect [%],Percent Effect (10 mM as filed; unlikely as a test dose)
CCOc1ccnc(N2CCN(C(=O)c3c(CC)noc3C)CC2)n1,-6.802,–
Cn1cnc2c1CCN(Cc1csc(-c3ccccc3F)n1)C2,–,76.94% and 88.44% and 75.64%
Nc1ncc(-c2ccc(Cl)cc2)c(C2CCCNC2)n1 (configuration not stated),17.56,–
Cc1nc(C(NC(=O)c2cc(C(C)C)[nH]n2)c2ccccc2)n[nH]1 (configuration not stated),1.665,–
Cc1cccc2sc(NC(=O)CN3CCCC(O)(CO)C3)nc12 (configuration not stated),–,-25.02% and -31.47%
c1cncc(OCc2nc(C3CC3)nn2-c2ccc3c(c2)OCCO3)c1,–,74.85% and 76.98%
Cc1nc(C)c(COc2ccc(S(=O)(=O)N(C)C)cc2)s1,–,5.36% and 0% and 2.114%
CCCN(C(=O)c1ccncc1)c1nc2c(s1)CCc1c-2cnn1C,11.45,–
CCc1n[nH]c(C2CN(Cc3nnc(C4CC4)o3)CCO2)n1 (configuration not stated),4.502,–
Oc1nnc(-c2cccs2)c2sc(N3CCCCC3)nc12,–,6.59% and -1.953%
CC(Cn1ccnc1)NC(=O)C1(c2ccc(F)cc2)CCCC1 (configuration not stated),23.02,–
Cc1cc(CN(C)C(=O)c2ccc(N(C)C)nc2)no1,3.089,–
CC(C)n1nc2c(cc1=O)CN(c1nc3ccccc3s1)CC2,–,66.67% and 52.43% and 41.91%
COCCNC(=O)Nc1cc2c(cc1SC)OCCO2,–,98.06% and 101.8% and 101.9%
O=C(NCC1CC1)[C@H]1C[C@H]2OCC[C@H]2N(Cc2ccoc2)C1,-11.2,–
O=C(O)C(F)(F)F.O=C(c1ccncc1F)N1CC2CC1(C(=O)N1CCCC1)C2,-2.014,–
COC1CN(C(=O)CC(C)C)CCC(=O)N(C)c2ccccc21 (configuration not stated),-36.78,–
CC(NCC1=Cc2cc(Cl)ccc2OC1)c1nnc2n1CCCC2 (configuration not stated),-0.2255,–
O=C1[C@H]2CN(S(=O)(=O)C3CC3)C[C@H]2CN1CC1CC1,4.506,–

Structure (SMILES),Percent Effect [%],Percent Effect (10 mM as filed; unlikely as a test dose)
Cc1cc(-c2cnc(N3CCNC(=O)C3)nc2-c2sccc2C)on1,7.472,–
c1cc(-c2cn[nH]c2)ncc1CN1CCCCC1,–,-7.187% and -9.51%
COc1cc(N[C@@H](Cc2ccccc2)C(N)=O)ncn1,10.88,–
CCC(=O)N1CCC(c2ncc(C(=O)Nc3ccccc3)c(C)n2)C1 (configuration not stated),8.085,–
CC(=O)N1CCC(C(=O)c2cnn(-c3ccccc3)c2N)C1 (configuration not stated),-4.265,–
COc1ccc(CN2C[C@@H]3OCCN(C)[C@@H]3C2)cc1.O=C(O)C(F)(F)F,-4.875,–
NC(=O)CN1CCC2(CC1)CC(=O)c1ccc3ccccc3c1O2,–,14.56% and 23.77% and 28.36%
Cc1cc(OCCC(=O)NCc2ccc(F)cc2)nnc1C,1.961,–
Cc1cnn(CC2CN(CC(=O)Nc3ccnn3C(C)C)CCO2)c1 (configuration not stated),2.692,–
O=C(NCCCO)c1cnc(-c2ccccc2)nc1O,-8.71,–
Cc1nn(C)cc1-c1cc(C(=O)NCC(C)(C)c2cccc(F)c2)n[nH]1,-0.9712,–
Cc1nccn1C1CCCN(C(=O)c2ccc(-n3cccn3)nc2)C1 (configuration not stated),-4.8,–
CCn1cc(NC(=O)NCC(c2ccc(OC)cc2)N(C)C)cn1 (configuration not stated),–,43.93% and 35.12% and 56.29%
Cc1cc(OCC(O)c2nc3c([nH]2)CC(C)(C)CNC3=O)ccc1Cl (configuration not stated),5.403,–
NC(=O)c1cc(C2CCCN(C(=O)CCc3ccncc3)C2)n[nH]1 (configuration not stated),-0.3069,–
O=C1CN(c2ccc(CNC(=O)NCc3ccoc3)cc2)CCN1,13.47,–
CCCNC(=O)c1cc(C2CCCN(Cc3ccccn3)C2)no1 (configuration not stated),2.586,–
COc1cccc(C(=O)Nc2ccc(OC3CCN(C)CC3)cc2)c1,–,24.26% and 49.56% and 59.7%
Cc1ccnc(NC(=O)c2cnc(C3CCCNC3)cn2)c1 (configuration not stated),–,70.96% and 81.72% and 59.47%
